In PubChem BioAssay (Tox21) one finds Potency and outcome data, which are given here for nine molecules.

Assay [1] in a line: qHTS RealTime-Glo MT Cell Viability Assay in HEK293 cells - 0 hour (AID 1224880). Note: top concentration of the series differs between compounds; nearly all actives have a fitted effect of over 45% in size. The method, boiled down: (§1)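 Viable HEK293 cells reduce a cell-permeant prosubstrate; the product diffuses out and is consumed by NanoLuc in the medium to give light. Compounds went in after a 5 h incubation and plates were read over the treatment course.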
A general note: Quantitative high-throughput screening tests each substance at several concentrations.

Assay [2] can be described thus: A CellTox Green Cytotoxicity Assay to monitor cytotoxicity in HEK293 cells - 32 hour (AID 1224881). Note: nearly all actives have a fitted effect of over 40% in size. The method, boiled down:
(§2)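 Fluorescence intensity, read at 0, 8, 16, 24, 32 and 40 h of compound treatment, reflected dye binding to DNA of dead HEK293 cells; compounds (23 nL, DMSO) were added 5 h after plating cells with reagent.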

Assay [3] can be described thus: A CellTox Green Cytotoxicity Assay to monitor cytotoxicity in HepG2 cells - 0 hour (AID 1224882). Note: nearly all actives have a fitted effect of over 35% in size. The method, boiled down:
(§3)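 Using 1536-well format, dye-containing HepG2 suspension was seeded, allowed 5 h at 37 C/5% CO2, dosed by pintool with compounds, positive and negative controls, and imaged for fluorescence across 40 h.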

A short description of assay [4]: A CellTox Green Cytotoxicity Assay to monitor cytotoxicity in HepG2 cells - 32 hour (AID 1224883). Note: nearly all actives have a fitted effect of over 50% in size. The method, boiled down:
as §3

Assay [5] can be described thus: A CellTox Green Cytotoxicity Assay to monitor cytotoxicity in HEK293 cells - 8 hour (AID 1224884). Note: nearly all actives have a fitted effect of over 35% in size. The procedure, abridged: as §2
The nature of assay [6]: qHTS RealTime-Glo MT Cell Viability Assay in HEK293 cells - 24 hour (AID 1224886). Note: top concentration of the series differs between compounds; nearly all actives have a fitted effect of over 50% in size. The procedure, abridged:
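Viability tracked continuously by luminescence as live cells reduce a prosubstrate for NanoLuc; HEK293 cells preincubated 5 h, compound-treated at 37 C, and read at 0, 8, 16, 24, 32 and 40 h.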

The nature of assay [7]: qHTS RealTime-Glo MT Cell Viability Assay in HEK293 cells - 8 hour (AID 1224887). Note: nearly all actives have a fitted effect of over 50% in size. Note: potency is the fitted concentration of half-maximal effect. The procedure, abridged: as §1
A short description of assay [8]: A CellTox Green Cytotoxicity Assay to monitor cytotoxicity in HEK293 cells - 16 hour (AID 1224888). Note: nearly all actives have a fitted effect of over 35% in size. The procedure, abridged: as §2
Assay [9] is described as follows: qHTS RealTime-Glo MT Cell Viability Assay in HepG2 cells - 0 hour (AID 1224889). Note: nearly all actives have a fitted effect of over 50% in size. The procedure, abridged:
(§4)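 Viability was tracked continuously by NanoLuc luminescence from prosubstrate reduced by living HepG2 cells, at successive time points over 40 h of compound exposure. Cells with reagent were preincubated 5 h at 37 °C before compound addition.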

Assay [10] is described as follows: A CellTox Green Cytotoxicity Assay to monitor cytotoxicity in HepG2 cells - 8 hour (AID 1224890). Note: nearly all actives have a fitted effect of over 45% in size. The method, boiled down: as §3
Assay [11] is described as follows: qHTS assay to identify small molecule antagonists of the estrogen receptor alpha (ER-alpha) signaling pathway using the BG1 cell line in the presence of 0.1 nM 17-beta-estradiol - cell viability counter screen (AID 1259241). Note: nearly all actives have a fitted effect of over 40% in size. The procedure, abridged:
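Viability in VM7Luc4E2 cells after 22 hr compound exposure under 0.1 nM 17beta-estradiol stimulation, by CellTiter-Fluor.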

Assay [12] is described as follows: qHTS assay to identify small molecule antagonists of the androgen receptor (AR) signaling pathway using the MDA cell line in the presence of 0.5 nM R1881 - cell viability counter screen (AID 1259242). Note: nearly all actives have a fitted effect of over 45% in size. The method, boiled down:
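Viability of MDA-kb2 cells was multiplexed with the luciferase AR readout; after 16 hr with compounds and R1881 at 0.5 nM final, CellTiter-Fluor fluorescence was recorded.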

A short description of assay [13]: qHTS assay to identify small molecule phospholipidosis (PLD) inducers (AID 1259344; active = well fitted curve in the direction sought with a large enough effect; an effect the other way counts as inactive or inconclusive). The method, boiled down: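 HepG2 cells grown on collagen I take up LipidTOX Red while exposed to compound for 24 h; after fixation they are imaged at 20x and pit metrics are extracted.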
Assay [14] in a line: qHTS assay to identify small molecule HDAC inhibitors (AID 1259364).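 Note: wild-type HCT-116 cells with endogenous class I/II HDAC activity; top concentration of the series differs between compounds; nearly all actives have a fitted effect of over 45% in size.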 The method, boiled down: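 Read-out: luminescence of HDAC-Glo I/II reagent, 30 min RT, reflecting class I/II deacetylase activity in whole HCT-116 cells pre-exposed 2 h to DMSO-dissolved compounds.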
The nature of assay [15]: qHTS assay to identify small molecule HDAC inhibitors - cell viability counter screen (AID 1259365). The procedure, abridged:
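Cytotoxicity was gauged in wild-type HCT-116 cells after a brief 2hr treatment with DMSO-dissolved compounds at 37C and 5% CO2, using CellTiter-Glo luminescence developed for 30min at room temperature.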

Assay [16] in a line: qHTS assay to identify small molecule agonists of the sonic hedgehog signaling (Shh) pathway - cell viability counter screen (AID 1259366). Note: nearly all actives have a fitted effect of over 50% in size. The method, boiled down:
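Stable Gli1-Luc NIH/3T3 clone, 2,000 cells/well. Compound exposure 24hr at 37C. Read-out: CellTiter-Fluor fluorescence.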

A short description of assay [17]: qHTS RealTime-Glo MT Cell Viability Assay in HepG2 cells - 16 hour (AID 1224885). Note: nearly all actives have a fitted effect of over 50% in size. The method, boiled down: as §4
Assay [18] in a line: qHTS assay to identify small molecule antagonists of the sonic hedgehog signaling (Shh) pathway - cell viability counter screen (AID 1259367). Note: nearly all actives have a fitted effect of over 55% in size. The method, boiled down:
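After a 4 hr settling period, 3T3 Gli1-Luc cells were treated with DMSO-dissolved chemicals and conditioned medium, kept 24 hr at 37C in 5% CO2, and assayed for viability by CellTiter-Fluor fluorescence following 1 hr reagent incubation.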

For assay [19], the target named is Estrogen receptor (Homo sapiens) (UniProt P03372). Kind of assay: qHTS assay to identify small molecule antagonists of the estrogen receptor alpha (ER-alpha) signaling pathway using the BG1 cell line in the presence of 0.1 nM 17-beta-estradiol (AID 1259244). Note: nearly all actives have a fitted effect of over 50% in size. The procedure, abridged:
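Estradiol at 0.1 nM (final) stimulates the endogenous ER-alpha of VM7Luc4E2 cells carrying an ERE-driven luciferase; compounds are co-incubated 22 h at 37C and luciferase output quantified by luminescence.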

Assay [20] addresses Androgen receptor (Homo sapiens) (UniProt P10275). Briefly: qHTS assay to identify small molecule antagonists of the androgen receptor (AR) signaling pathway using the MDA cell line in the presence of 0.5 nM R1881 (AID 1259243). Note: nearly all actives have a fitted effect of over 50% in size. The method, boiled down:
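Reporter cells cultured without CO2 receive test chemicals, then 0.5 nM R1881 final; after 16 hr at 37C, ONE-Glo is added and light output recorded.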

Values without a mark were called inactive. Records with an inconclusive call do not appear. Active and inactive are the calls of the source. Unless noted, calls come from the whole dose curve; as a rule, active = well fitted curve in the direction sought with a large enough effect in the repeat runs; inconclusive = weak or mixed curves; inactive = no such curve, though single readings can be large; an effect the other way counts as inactive or inconclusive.

Sequence of Estrogen receptor (Homo sapiens) (P03372 whole entry, looked up): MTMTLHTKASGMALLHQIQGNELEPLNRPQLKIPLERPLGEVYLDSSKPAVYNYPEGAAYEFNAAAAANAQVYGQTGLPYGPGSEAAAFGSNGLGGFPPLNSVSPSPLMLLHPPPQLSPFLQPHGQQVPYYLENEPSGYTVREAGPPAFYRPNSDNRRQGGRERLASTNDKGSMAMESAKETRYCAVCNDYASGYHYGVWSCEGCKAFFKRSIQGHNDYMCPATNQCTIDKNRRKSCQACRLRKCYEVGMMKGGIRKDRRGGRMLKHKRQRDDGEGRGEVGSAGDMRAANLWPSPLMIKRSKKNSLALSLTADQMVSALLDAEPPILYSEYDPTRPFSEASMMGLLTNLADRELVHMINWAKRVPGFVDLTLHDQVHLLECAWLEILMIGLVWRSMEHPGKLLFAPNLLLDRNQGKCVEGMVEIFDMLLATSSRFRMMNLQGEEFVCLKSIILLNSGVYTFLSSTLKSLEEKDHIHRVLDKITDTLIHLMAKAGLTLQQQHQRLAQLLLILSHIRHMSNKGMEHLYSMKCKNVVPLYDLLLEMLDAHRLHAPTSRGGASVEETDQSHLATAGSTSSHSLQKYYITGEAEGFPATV
Sequence of Androgen receptor (Homo sapiens) (P10275 whole entry, looked up): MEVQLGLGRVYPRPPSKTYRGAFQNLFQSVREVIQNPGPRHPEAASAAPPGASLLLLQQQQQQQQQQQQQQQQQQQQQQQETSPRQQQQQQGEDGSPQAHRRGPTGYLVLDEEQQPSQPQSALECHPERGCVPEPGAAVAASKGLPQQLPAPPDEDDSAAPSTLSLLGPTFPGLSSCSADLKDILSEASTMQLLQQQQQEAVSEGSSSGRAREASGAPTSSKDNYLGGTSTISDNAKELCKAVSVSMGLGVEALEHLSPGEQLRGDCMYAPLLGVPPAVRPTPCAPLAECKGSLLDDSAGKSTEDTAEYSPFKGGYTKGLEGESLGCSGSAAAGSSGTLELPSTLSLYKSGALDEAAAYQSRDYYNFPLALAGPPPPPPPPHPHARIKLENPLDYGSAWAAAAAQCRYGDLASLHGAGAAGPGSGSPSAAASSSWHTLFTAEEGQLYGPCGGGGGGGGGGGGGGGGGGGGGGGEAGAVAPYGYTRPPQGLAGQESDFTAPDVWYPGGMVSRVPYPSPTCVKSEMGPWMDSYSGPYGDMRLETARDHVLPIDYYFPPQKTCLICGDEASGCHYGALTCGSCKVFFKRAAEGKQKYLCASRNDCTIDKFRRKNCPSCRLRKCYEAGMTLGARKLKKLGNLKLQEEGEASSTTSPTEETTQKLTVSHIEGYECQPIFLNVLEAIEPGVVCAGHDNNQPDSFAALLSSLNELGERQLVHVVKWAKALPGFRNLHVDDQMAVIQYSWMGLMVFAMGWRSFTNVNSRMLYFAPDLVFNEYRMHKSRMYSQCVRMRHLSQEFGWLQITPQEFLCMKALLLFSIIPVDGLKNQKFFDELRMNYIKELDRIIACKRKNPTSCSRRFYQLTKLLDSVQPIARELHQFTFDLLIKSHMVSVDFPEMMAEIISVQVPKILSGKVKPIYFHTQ

`Cc1ccc(S(=O)(=O)NC(=O)NC2CCCC2)cc1`: the Potency entry in [1], in assay [2], in assay [3], in [4], in assay [5] and in assay [6] was “inactive” in each case. Further, the Potency result in assay [7], in assay [8], in assay [9], in assay [10], in [11] and in assay [12] was “inactive” throughout. For the same molecule, the Potency result in assay [13], in [14] and in assay [16] was “inactive” each time. Moreover, the outcome in [15] was inactive.

Take `CCCCCCCCC(=O)OCC(C)OC(=O)CCCCCCCC` (configuration not stated): the Potency entry in assay [1], in assay [2], in [3], in [4], in assay [5] and in assay [6] was “inactive” in each case. For the same molecule, the Potency result in assay [7], in assay [9], in assay [10], in assay [11], in [14] and in assay [16] was “inactive” throughout. Further, the Potency result in assay [18] was “inactive”. Moreover, the molecule was classed as inactive in assay [17] and in assay [15].

In the case of `O=C(Nc1ccc2c(c1)Cc1ccccc1-2)C(F)(F)F`, the Potency entry in [1], in assay [2], in [3], in [4], in assay [5] and in assay [7] was “inactive” each time. In addition, the Potency result in assay [9], in assay [10], in assay [11], in assay [12], in assay [16] and in assay [18] was “inactive” throughout. The outcome in assay [17] and in assay [15] was inactive.

On to `CCc1cnc(C(=O)O)c(C(=O)O)c1`, for which the Potency entry in assay [1], in assay [2], in assay [3], in [4], in assay [5] and in assay [6] was “inactive” in each case. The Potency entry in assay [7], in [8], in assay [9], in assay [10], in assay [11] and in assay [12] was “inactive” in each case. In addition, the Potency entry in [19], in assay [14], in assay [16] and in assay [18] was “inactive” each time. Moreover, in assay [15], the call was inactive.

Regarding `Nc1ccc(C(=O)Oc2ccccc2)c(O)c1`, the Potency result in assay [1], in [2], in [3], in assay [4], in assay [5] and in assay [6] was “inactive” each time. Besides, the Potency entry in assay [7], in assay [8], in assay [9], in assay [10], in assay [11] and in assay [13] was “inactive” throughout. Besides, the Potency entry in assay [16] and in [18] was “inactive” in each case. The molecule was classed as inactive in assay [15].

For `CCCCCCCCNC`, the Potency result in [1], in [2], in assay [3], in assay [4], in [5] and in assay [6] was “inactive” in each case. Besides, the Potency result in assay [7], in assay [8], in assay [9], in assay [10], in [11] and in [12] was “inactive” each time. The Potency entry in assay [14], in assay [16] and in [18] was “inactive” in each case. Further, the call in [15] was inactive.

For the molecule `Clc1cccc(C(c2ccc3nc[nH]c3c2)n2ccnc2)c1` (configuration not stated), the Potency entry in [1], in [2], in [3], in assay [4], in [5] and in assay [8] was “inactive” each time. The Potency entry in [9], in assay [10], in [11], in assay [12], in assay [20] and in assay [13] was “inactive” throughout. Besides, the Potency result in assay [14], in assay [16] and in assay [18] was “inactive” each time. In addition, the call in assay [17] and in assay [15] was inactive. The Potency in assay [7] is 3.38 µM (active).

On to `O=C(Cl)c1ccc(F)c(Cl)c1`, for which the Potency entry in [1], in assay [2], in assay [3], in assay [4], in [5] and in assay [8] was “inactive” each time. The Potency entry in assay [9], in assay [10], in assay [11], in assay [12], in [19] and in [16] was “inactive” each time. The Potency result in assay [18] was “inactive”. For the same molecule, the call in assay [17] was inactive.

With `CCOC(=O)CC(O)(CC(=O)OCC)C(=O)OCC`, the Potency entry in assay [1], in assay [2], in assay [3], in assay [4], in assay [5] and in assay [7] was “inactive” each time. The Potency result in assay [8], in [9], in assay [10], in assay [11], in assay [12] and in [19] was “inactive” in each case. The Potency result in assay [14], in assay [16] and in [18] was “inactive” each time. The call in assay [17] and in [15] was inactive.
